The text below walks through data of PubChem BioAssay (Tox21).

Values joined by “and” are separate entries in the source; they are usually repeats but may differ in a detail not shown here. Identical values can stand only once. Active and inactive are the calls of the source. Entries that show only a call come without a potency. The call rests on the fitted dose curve.
Potency means the concentration at half of the fitted maximal effect.

The assay deals with Thyrotropin-releasing hormone receptor (Homo sapiens) (UniProt P34981). Description: qHTS assay to identify small molecule agonists of the thyrotropin-releasing hormone receptor (TRHR) signaling pathway (AID 1346891). As to conditions: TRHR-HEK293 calcium fluorescence, agonist mode; series mostly up to 57.6 µM. An excerpt: National Center for Advancing Translational Sciences [NCATS] NIH Chemical Genomics Center [NCGC] U.S. Environmental Protection Agency [EPA] National Institutes of Environmental Health Sciences [NIEHS] National Toxicology Program [NTP] Assay overview: Thyrotropin-releasing hormone (TRH) receptor (TRHR) is a G-protein-coupled receptor which binds the tripeptide thyrotropin releasing hormone. TRHR is found in the brain and, when bound by TRH, acts (through phospholipase C) to increase intracellular inositol trisphosphate. It plays a crucial role in the anterior pituitary where it controls the synthesis and secretion of thyroid stimulating hormone and prolactin. The TRHR-Hek293 assay is a cell-based assay, and it has the potential to screen G protein-coupled receptors. A compound/drug can either activate (agonist) or suppress (antagonist) GPCRs that can be monitored by levels of intracellular calcium. Using this assay, the Tox21 10K compound library was screened to identify potential TRHR agonists.
Sequence of Thyrotropin-releasing hormone receptor (Homo sapiens) (P34981 whole entry, looked up): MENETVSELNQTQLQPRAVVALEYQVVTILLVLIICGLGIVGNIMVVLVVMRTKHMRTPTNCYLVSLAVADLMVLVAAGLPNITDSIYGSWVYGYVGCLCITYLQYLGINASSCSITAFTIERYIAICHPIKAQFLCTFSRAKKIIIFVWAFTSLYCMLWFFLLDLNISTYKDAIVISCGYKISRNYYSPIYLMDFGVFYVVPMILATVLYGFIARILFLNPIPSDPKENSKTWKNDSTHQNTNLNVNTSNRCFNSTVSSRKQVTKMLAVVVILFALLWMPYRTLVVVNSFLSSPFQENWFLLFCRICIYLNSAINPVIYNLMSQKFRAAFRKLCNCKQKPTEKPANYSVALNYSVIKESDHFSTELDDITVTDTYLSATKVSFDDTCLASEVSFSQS
Assay Protocol Summary: The TRHR-Hek293 cells were dispensed at 1500cells/4uL/well in 1536-well black-clear bottom plates using a Multidrop dispenser. After the assay plates were incubated at a 37 C/5% CO2 incubator for 18 hours, 4 uL of Dye-Loading Solution was added to each well. The plates were incubated at 37 C for 2 hours. For agonist mode, 23 nL of compounds dissolved in DMSO, positive controls or DMSO only was transferred to the assay plate by a pin tool. The fluorescence intensity in the plates was measured using FDSS 7000EX kinetic plate reader for 3 min at 1 sec intervals. Each test compound was measured at 15 concentrations and in triplicates.
In general terms: In qHTS, concentration-response curves come from the screen itself.
Regarding `CCc1cccc(CC)c1NC(=O)C(=O)O`, the Potency result is “inactive”.

For `CC1(C)C(=O)N(CO)C(=O)N1CO`, the Potency result was “inactive”.

With `CCNc1nc(NC(C)CC)nc(OC)n1` (stereo not given), the Potency result was “inactive”.

As to `O=C1NC2CCCCN2C12CCN(CCCN1c3ccccc3CCc3ccc(Cl)cc31)CC2` (stereo not given), the Potency entry was “inactive”.

In the case of `CC(O)C#CC(C)O` (stereo not given), the Potency entry was “inactive”.

For `SCCCCCCCCS`, the Potency result was “inactive”.

For `Cc1oc(-c2ccccc2)nc1CCOc1ccc(C[C@H](Nc2ccccc2C(=O)c2ccccc2)C(=O)O)cc1`, the Potency result was “inactive”.

Regarding `NC1(c2ccc(-c3nc4ccn5c(=O)[nH]nc5c4cc3-c3ccccc3)cc2)CCC1`, the Potency entry was “inactive”.

On to `CCOC(=O)N1CCC(=C2c3ccc(Cl)cc3CCc3cccnc32)CC1`, for which the Potency result was “inactive”.

As for `CCOCN(C(=O)CS(=O)(=O)O)c1c(C)cccc1CC`, the Potency result was “inactive”.

In the case of `COc1ccc(-n2nc(CCC(=O)N(C)O)cc2-c2ccc(Cl)cc2)cc1`, the Potency entry is “inactive”.

For `Cc1cncc(C)c1`, the Potency entry was “inactive”.

`Cc1c(C(=O)O)cccc1[N+](=O)[O-]`: the Potency result was “inactive”.

`CCCCCCCC(OC)OC`: the Potency result is “inactive”.

In the case of `CC(=O)O[C@@H]1C[C@@H]2CC[C@@]1(C)C2(C)C`, the Potency result is “inactive”.

With `O=c1cccc[nH]1`, the Potency result is “inactive”.

As to `OCCC(O)CO` (stereo not given), the Potency entry is “inactive”.

`O=C(O)CCCCCCC(=O)O`: the Potency entry is “inactive”.

Regarding `CCN(CC)CCOc1ccc(C(O)(Cc2ccc(Cl)cc2)c2ccc(C)cc2)cc1` (stereo not given), the Potency result was “inactive”.

Turning to `Brc1ccccc1-c1ccccc1`, the Potency result is “inactive”.

As for `O=C1OC(=O)c2cccc3cccc1c23`, the Potency entry was “inactive”.

As for `N#CSCSc1nc2ccccc2s1`, the Potency entry is “inactive”.

As for `CO[Si](CCC1CCC2OC2C1)(OC)OC` (stereo not given), the Potency entry is “inactive”.

Take `c1ccc2c(c1)CCC2`: the Potency result was “inactive”.

Take `CCCCCCCCCCCCCOP(=O)(O)O`: the Potency result is “inactive”.

`C/C=C/C(=O)Oc1c(CCCCCC(C)C)cc([N+](=O)[O-])cc1[N+](=O)[O-]`: the Potency result was “inactive”.

With `COc1cccc(O)c1`, the Potency entry is “inactive”.

As to `Cc1ccc(O)cn1`, the Potency result is “inactive”.

Turning to `CCN=c1cc2oc3cc(NCC)c(C)cc3c(-c3ccccc3C(=O)OCC)c-2cc1C`, the Potency is 6.89 µM (active) and 5.49 µM (active).

Turning to `O=C(O)c1cccc(Cl)n1`, the Potency result was “inactive”.

Regarding `NC(=O)C(=O)N/N=C/c1ccc([N+](=O)[O-])o1`, the Potency result is “inactive”.

In the case of `Cc1ccc(CCn2c3c(c4cc(Cl)ccc42)CN(C)CC3)cn1`, the Potency result was “inactive”.

Turning to `CCCC(O)C(O)CO` (stereo not given), the Potency entry was “inactive”.

As for `NC(=O)c1ccccc1N`, the Potency result was “inactive”.

With `CCCCCCCC/C=C/CCCOC(C)=O`, the Potency result was “inactive”.

For `COC(=O)CC(C)CCC=C(C)C` (stereo not given), the Potency result was “inactive”.

In the case of `C#CC(O)CCC` (stereo not given), the Potency result was “inactive”.

Consider `CCO[Si](CCCSSSSCCC[Si](OCC)(OCC)OCC)(OCC)OCC`, for which the Potency result was “inactive”.

Regarding `CCN(CC)CCSC(=O)C(c1ccccc1)c1ccccc1`, the Potency result was “inactive”.

For `CCCCN(C)C`, the Potency entry was “inactive”.
